# Reference: PubChem BioAssay (NCI)
# This is part of a sample that, as a whole, favours compounds with a hit. Of some 83,000 tested, about 20% had one in any assay.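 Values shown are percent growth following 48 h exposure of cells in 96-well plates to a single concentration of compound; below 10 was considered active.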 The source made the active and inactive calls.
# Test system: SF-295 CNS
# Experiment: NCI-60 one-dose screen, 48 h (100 = growth as untreated, 0 = no growth, -100 = all killed)
# Details: 10 µM unless noted
row,Structure (SMILES),growth
1,Fc1ccc(C2=NN(c3ccccc3)C(c3sc(N(CCCl)CCCl)nc3Cl)C2)cc1 (configuration not stated),85.5% (inactive)
2,CC[C@H](C)[C@H](NC(=O)Nc1ccccc1)C(=O)N(C)[C@H](C[C@@H](OC(C)=O)c1nc(C(=O)N[C@@H](Cc2ccccc2)C[C@H](C)C(=O)OC)cs1)C(C)C,4.42% (active)
3,c1ccc(CCN2CCCCC2Cc2ccccc2)cc1 (configuration not stated),91.4% (inactive)
4,CC(=O)O[C@H]1CCC2(C)C(=CCC3C2CCC2(C)/C(=N/OC(=O)c4ccc(N(CCCl)CCCl)cc4)CCC32)C1 (some centres not stated),63.5% (inactive)
5,O=C(N/N=C/c1ccc(N(CCCl)CCCl)cc1)c1cc(=O)[nH]c(=O)[nH]1,87.2% (inactive)
6,O=[As]c1ccc(C(=O)c2ccc(Oc3ccccc3)cc2)cc1 (configuration not stated),-65.1% (active)
7,O=[N+]([O-])c1cc([N+](=O)[O-])c(Cl)c(Cl)c1Cl,98.5% (inactive)
8,COc1ccc2c(c1)NC1=C(C(=O)OC1)C2c1cc(OC)c(OC)c(OC)c1 (configuration not stated),1.12% (active)
9,C=CCc1ccc(OC(=O)Cc2ccccc2)c(OC)c1,95.7% (inactive)
10,CC(C)(O)/C=C/C(=O)[C@](C)(O)[C@H]1[C@H](O)C[C@@]2(C)[C@@H]3CC=C4[C@@H](C=C(O)C(=O)C4(C)C)[C@]3(C)C(=O)C[C@]12C,-43.2% (active)
11,C[C@]12CCc3sc(-c4ccc(Cl)cc4)nc3C1=CC[C@@H]1[C@@H]2CC[C@]2(C)C(=O)CC[C@@H]12,5.96% (active)
12,C=CCC1(CC)C(=O)NC(=S)NC1=O,108% (inactive)
13,NC(Cc1ccc2c(c1)OCO2)c1ccc2c(c1)OCO2 (configuration not stated),96.8% (inactive)
14,O=C(CF)N(O)c1ccc(/C=C/c2ccccc2)cc1,9.04% (active)
15,COc1ccc(/C=C(/C(=O)N2CCCC2)c2cc(OC)c(OC)c(OC)c2)cc1N,17.5% (inactive)
16,Nc1c(Br)cc([N+](=O)[O-])cc1[N+](=O)[O-],105% (inactive)
17,Oc1ccc(O)c2c1C1(Cl)C(Cl)=C(Cl)C2(Cl)C1(Cl)Cl,21.7% (inactive)
18,CN(C)P1(N(C)C)=NP(N(C)C)(N(C)C)=NP(N(C)C)(N(C)C)=N1,101% (inactive)
19,CCCCNCCc1ccccn1,100% (inactive)

row,Structure (SMILES),growth
1,CNC(=O)Oc1cccc(OC)c1,121% (inactive)
2,C=C=[CH][Sn]([c]1ccccc1)([c]1ccccc1)[c]1ccccc1,-42.7% (active)
3,NC(=O)SCC(=O)Nc1ccc([As](=O)(O)O)cc1,111% (inactive)
4,C[C@]12CC[C@H]3[C@@H](C[C@@H]4N=C(c5ccc(O)cc5)S[C@@]45C[C@H](O)CC[C@]35C)[C@@H]1CC[C@@H]2O,-36.2% (active)
5,CC1(C)N=C(N)N=C(N)N1c1ccc(CCCCc2ccc(S(=O)(=O)F)cc2)cc1,7.77% (active)
6,Nc1c(Br)cc2c3c(cccc13)-c1ccccc1-2,74.5% (inactive)
7,COc1cc2c(cc1OC)CN(C)C(C)C2 (configuration not stated),99% (inactive)
8,CC(C)C1c2ccc(O)cc2Oc2nc(N)c(C#N)c(N)c21 (configuration not stated),107% (inactive)
9,c1ccc2nc(OCCN3CC3)ccc2c1,75.8% (inactive)
10,c1ccc(-c2ccc3ccccc3[o+]2)cc1,104% (inactive)
11,CSc1ccccc1NP1(=O)OCC(C)([N+](=O)[O-])CO1 (configuration not stated),100% (inactive)
12,CC1COC(=O)C1 (configuration not stated),99.8% (inactive)
13,C[CH2][Pb]([CH2]C)([CH2]C)[O]C(=O)COc1ccccc1,-62.3% (active)
14,COc1ccc(/C=C\c2cc(OC)c(OC)c(OC)c2)cc1N/C=C\C(=O)c1c[nH]c2ccccc12,-11.8% (active)
15,CCCC(C)(C)c1ccc2c(c1)OC(C)(C)[C@@H]1CC=C(C)C[C@@H]21,101% (inactive)
16,OC1(c2ccc(Cl)cc2Cl)c2ccccc2C2=NCCN21 (configuration not stated),95.3% (inactive)
17,CC1(CF)NC(=O)NC1=O (configuration not stated),118% (inactive)
18,O=C(Nc1ccc(S(=O)(=O)F)cc1)Oc1ccccc1,96.8% (inactive)
